{"source": "ChEMBL document CHEMBL4513216", "about": "“Probing the Open Global Health Chemical Diversity Library for Multistage-Active Starting Points for Next-Generation Antimalarials” (ACS Infect Dis, 2020)", "note": "Screen size: about 69,000 compounds; about 8,600 (12%) showed an effect of 50% or more. The entries come from a sample that favours strong results as a whole."}
{"test_system": "Plasmodium berghei", "test": "Screen against P. berghei liver stage (PbLuc), transformed with Luciferase, at 10uM", "type": "functional, HepG2", "settings": "tested at 10 uM", "units": {"INHIBITION": "%"}}
{"smiles": "Cc1cnc(CCNC(=O)NCCc2ccc(O)cc2)s1", "INHIBITION": 42.8}
{"smiles": "CCn1nc(C)c(CCNC(=O)C2CCCN(C(=O)COC)C2)c1C", "note": "(configuration not stated)", "INHIBITION": -13.6}
{"smiles": "OCCN1CCC2(CCc3cc(-c4ccoc4)ccc32)CC1", "INHIBITION": 28.2}
{"smiles": "CN(Cc1ccncc1)C1COC2(CCN(Cc3ccccn3)CC2)C1", "note": "(configuration not stated)", "INHIBITION": 52}
{"smiles": "O=C(NCc1csc2ccc(Cl)cc12)c1cc2n(n1)CCNC2", "INHIBITION": 44.4}
{"smiles": "CCOc1cc(-c2cc(=O)n3c(n2)CCCCC3)ccc1O", "INHIBITION": -6.09}
{"smiles": "Nc1nccc(N2C[C@@H](CN3CCCCC3)[C@@H](CO)C2)n1", "INHIBITION": -2.39}
{"smiles": "CCC(C)Sc1ncc(-c2c(C#N)c(N)nc3c2COCC3)cn1", "note": "(configuration not stated)", "INHIBITION": 29.9}
{"smiles": "CN(Cc1nc(-c2ccco2)no1)C1CCCN(c2cccnn2)C1", "note": "(configuration not stated)", "INHIBITION": 20.1}
{"smiles": "Cc1cccc(C(=O)N2CCCSCC2CN2CCCC2)c1", "note": "(configuration not stated)", "INHIBITION": -19.7}
{"smiles": "COc1ccccc1CN1CCC2(CC1)CC(Oc1ccccn1)CO2", "note": "(configuration not stated)", "INHIBITION": 14.2}
{"smiles": "Cc1ccc(C)c(S(=O)(=O)CCN2CCc3c(ncn3C)C2)c1", "INHIBITION": 19.4}
{"smiles": "COc1cc2ncn(Cc3ncc[nH]3)c(=O)c2cc1OC", "INHIBITION": 64.1}
{"smiles": "CCNC(c1ccc(Cl)cc1)c1cccnc1", "note": "(configuration not stated)", "INHIBITION": 3.15}
{"smiles": "Cc1nc(CCN(C)C(=O)CN2C(=O)OC[C@@H]2c2ccccc2)no1", "INHIBITION": 44.3}
{"smiles": "O=C(NC1CCN(CC2CC2)C1)N1CCC(OC2CCCCC2)CC1", "note": "(configuration not stated)", "INHIBITION": 74}
{"smiles": "c1ccc(-c2cnc(CN3CCCC3Cn3cccn3)o2)cc1", "note": "(configuration not stated)", "INHIBITION": 40.9}
{"smiles": "Cc1cc(NC(=O)c2ccc(F)cc2Cl)n(C)n1", "INHIBITION": -23.8}
{"smiles": "O=C(NCC1CCCCC1)N1C[C@@H]2C[C@H](C(=O)N3CCOCC3)[C@H](C1)O2", "INHIBITION": 22.2}
{"smiles": "Cc1cccc(C(=O)N2C[C@@H]3COC[C@@H](CC(=O)N4CCCC4)[C@@H]3C2)n1", "INHIBITION": -69.3}
{"smiles": "O=C1COC2(COCCN(Cc3ccsc3)C2)CN1c1ccc(F)cc1", "note": "(configuration not stated)", "INHIBITION": 13.1}
{"smiles": "Cc1noc(C)c1CN(C)C(C)c1cccs1", "note": "(configuration not stated)", "INHIBITION": 46.4}
{"smiles": "CCOc1ccccc1C(C(=O)O)N(C)Cc1nnc(C)o1", "note": "(configuration not stated)", "INHIBITION": -0.614}
{"smiles": "CN(C)CCCn1cnc2cc(NC(=O)c3n[nH]c4c3CCC4)ccc21", "INHIBITION": 10.1}
{"smiles": "O=C(N1CCC(Nc2cccnn2)CC1)C1(c2ccc(F)cc2)CC1", "INHIBITION": 30.2}
{"smiles": "CCCc1nc(C(C)(C)NC(=O)C2CC(=O)N(C3CC3)C2)no1", "note": "(configuration not stated)", "INHIBITION": 40}
{"smiles": "CN1CC(C(=O)NCc2ccnc(-n3cccn3)c2)CC1=O", "note": "(configuration not stated)", "INHIBITION": -0.7}
{"smiles": "CCOCc1ccccc1NC(=O)NC1CCN(CC(F)(F)F)C1", "note": "(configuration not stated)", "INHIBITION": 38.3}
{"smiles": "COC(=O)c1ccc(OC)c(CN2CCN(CC(C)C)C(=O)C2C)c1", "note": "(configuration not stated)", "INHIBITION": -14.1}
{"smiles": "Cn1cc(CN2CCCC(c3nccnc3-c3cccc(F)c3)C2)cn1", "note": "(configuration not stated)", "INHIBITION": 9.05}
{"smiles": "O=C(N[C@H]1CN(c2nc(CO)cs2)C[C@@H]1C1CC1)C1CCCCC1", "INHIBITION": 50.4}
{"smiles": "COc1cc(C)sc1C(=O)NCCC(=O)N(C)Cc1ccccc1", "INHIBITION": 66.3}
{"smiles": "Cc1ncccc1Oc1ncnc(N2CCC(O)(CO)CC2)c1C", "INHIBITION": -6.03}
{"smiles": "CC[C@@H](C)[C@H](NC(=O)Cn1ccc2c(Cl)cccc21)C(=O)O", "INHIBITION": -19.7}
{"smiles": "Cc1cc(C(F)(F)F)nc(N2CCN(Cc3nccn3C)CC2)n1", "INHIBITION": 74}
{"smiles": "O=C(NCCOc1ccc(Cl)cn1)Nc1ccccn1", "INHIBITION": -34.8}
{"smiles": "CC(C)Cn1cncc1-c1nc2c([nH]1)CC(C)(C)CNC2=O", "INHIBITION": -109}
{"smiles": "CNC(=O)c1cc2c(nc1NCC1CC1)CCNCC2", "INHIBITION": 9.72}
{"smiles": "CCOc1ncccc1NC(=O)NCC(O)c1ccc(OC)cc1", "note": "(configuration not stated)", "INHIBITION": 44.1}
{"smiles": "Cc1cnc(C2(C)CCN(Cc3cscn3)CC2)s1", "INHIBITION": -6.92}
{"smiles": "O=C(c1ccccc1-c1ccccc1)N1CCOC2(CNCCOC2)C1", "note": "(configuration not stated)", "INHIBITION": -16.5}
{"smiles": "OC1CCN(c2nc(-c3ccccc3)no2)CC1", "INHIBITION": -3.74}
{"smiles": "Cc1cccc(C2(C(=O)NCC3CN(C)CCO3)CC2)c1", "note": "(configuration not stated)", "INHIBITION": 19.8}
{"smiles": "CC(C)S(=O)(=O)N1CCC(c2cc3n(n2)[C@@H](C(F)(F)F)C[C@@H](C)N3)CC1", "INHIBITION": 48.4}
{"smiles": "CN(C)C(=O)CN1CCCC(Cc2ccc(N3CCCC3)nn2)C1", "note": "(configuration not stated)", "INHIBITION": 42.4}
{"smiles": "CNS(=O)(=O)c1ccc(CN2CCCN(Cc3ccncc3)CC2)cc1", "INHIBITION": 55.7}
{"smiles": "NCC1[C@H]2CN(CCc3ccccc3)C[C@@H]12", "note": "(some centres not stated)", "INHIBITION": 33.2}
{"smiles": "COc1ccccc1C(=O)NC(C)CC(=O)O", "note": "(configuration not stated)", "INHIBITION": 51.3}
{"smiles": "O=C(NC1CC1)C1CCc2nnc(-c3cccnc3)n21", "note": "(configuration not stated)", "INHIBITION": 47.4}
{"smiles": "Cc1ccc(CN2CCN(C3CCSCC3)CC2CCO)o1", "note": "(configuration not stated)", "INHIBITION": 48}
{"smiles": "O=S(=O)(c1ccccc1)N1C[C@@H]2COC[C@]2(CN2CCOCC2)C1", "INHIBITION": 9.79}
{"smiles": "CC(C)c1noc(C(C)N2CCN(c3ccc(C#N)cn3)CC2)n1", "note": "(configuration not stated)", "INHIBITION": 45.9}
{"smiles": "CCN(CC)c1ncccc1CNCc1ccc(Cl)s1", "INHIBITION": 49.4}
{"smiles": "Cc1ccc(N2CCC3(CCN(Cc4ccccn4)CC3)CC2)nn1", "INHIBITION": -42.6}
{"smiles": "CCc1nc(C2CCCN2C(=O)Cc2cccs2)no1", "note": "(configuration not stated)", "INHIBITION": 5.9}
{"smiles": "CN(C)Cc1cn2c(n1)CN(C1CCOC1)CC2", "note": "(configuration not stated)", "INHIBITION": -4.32}
{"smiles": "Cc1nc(COc2cccc(C#N)c2)no1", "INHIBITION": 54.4}
{"smiles": "CN1N=C(C(=O)N2CCCC(n3cccn3)C2)CCC1=O", "note": "(configuration not stated)", "INHIBITION": 11.9}
{"smiles": "CCCN1CCC(CNC(=O)C2(c3ccccc3)CCC2)C1", "note": "(configuration not stated)", "INHIBITION": 42.9}
{"smiles": "Cc1nn(C)c2ncc(CN3CCCCCC3)cc12", "INHIBITION": 44.9}
{"smiles": "Cc1cccnc1NC(=O)NC(CCO)C(C)(C)C", "note": "(configuration not stated)", "INHIBITION": 28.3}
{"smiles": "COC(=O)c1ccc(N2CCN(C(=O)c3cnn(C)c3)C(C)C2)cc1", "note": "(configuration not stated)", "INHIBITION": 63.6}
{"smiles": "O=C(Nc1cnn(CCN2CCOCC2)c1)c1ccccc1Cl", "INHIBITION": -13.4}
{"smiles": "CCN(CC1CCCO1)C(=O)Nc1cccc(N2CCOCC2)c1", "note": "(configuration not stated)", "INHIBITION": 54.4}
{"smiles": "CC(=O)N1CCc2ncn(C)c2C1C(=O)N1CCCC1", "note": "(configuration not stated)", "INHIBITION": 45.8}
{"smiles": "COCCNC(=O)c1sc(Nc2ccc(Cl)cn2)nc1C", "INHIBITION": 67.9}
{"smiles": "O=C(Cn1cc(-n2cccc2)cn1)NCC1CCC1", "INHIBITION": 55.6}
